For 26 compounds, AC50 results are on record in paper PMC6792352, “Limited Chemical Structural Diversity Found to Modulate Thyroid Hormone Receptor in the Tox21 Chemical Library” (Environmental Health Perspectives, 2019).

Where a name gives a salt, the structure may show the parent alone.

This experiment concerns thyroid hormone receptor (endogenous TRα and TRβ). On the set-up: species or system GH3-TRE-Luc (rat pituitary); GH3-TRE-Luc luciferase reporter, antagonist mode against 1 nM T3, loss of signal, qHTS. Conditions: read-out: Average AC50 (uM) GH3-TRE-Antag, antagonist mode, 1 nM T3, no GH3 cytotoxicity hit.
Regarding `COC1=CC(=O)O[C@@H](/C=C/c2ccc3c(c2)OCO3)C1` [Methysticin], the AC50 (as a rule, the concentration giving half of the maximal activity seen) came to 0.0476 µM.
With `C=CCOC(=O)/C=C\C(=O)OCC=C` [Diprop-2-en-1-yl (2Z)-but-2-enedioate], the AC50 came out at 79.2 µM.
Consider `N[C@H](C(=O)O)[C@H](O)c1ccc(O)c(O)c1` [Droxidopa], for which the AC50 worked out at 29.5 µM.
Take `Cc1ccc2nc(-c3ccc(N)cc3)sc2c1S(=O)(=O)O`: the AC50 amounted to 45.2 µM.
As for `CCCCNc1ccc(C(=O)OCCN(CC)CC)cc1` [Depolipon], the half-maximal activity concentration (AC50) was 21 µM.
On to `CC[C@H](C)C(=O)O[C@H]1CCC=C2C=C[C@H](C)[C@H](CC[C@@H]3C[C@@H](O)CC(=O)O3)[C@H]21` [Mevastatin], for which the AC50 amounted to 30.9 µM.
On to `COC(=O)Nc1nc2ccc([S+]([O-])c3ccccc3)cc2[nH]1` (centres unmarked) [Oxfendazole], for which the AC50 turned out to be 12.2 µM.
Consider `S=P(N1CC1)(N1CC1)N1CC1` [Thiotepa], for which the AC50 is 37.9 µM.
With `C#C[C@]1(O)CC[C@H]2[C@@H]3CCC4=CC(=O)CCC4=C3C=C[C@@]21CC` [Gestrinone], the AC50 was 24.3 µM.
In the case of `C#C[C@]1(O)C=C[C@H]2[C@@H]3CCC4=CC(=O)CC[C@@H]4[C@H]3CC[C@@]21CC` [Gestodene], the AC50 amounted to 15.5 µM.
In the case of `CO[C@H]1O[C@@H]2O[C@@]3(C)CC[C@H]4[C@H](C)CC[C@@H]([C@H]1C)[C@@]24OO3` [Artemether] it was more than 50 µM; in that of `Oc1ccc2c(c1)-c1ccccc1C2` [3-Hydroxyfluorene], 91.5 µM.
`Nc1ccc(N)c(Cl)c1` [2-Chloro-1,4-diaminobenzene sulfate]: the AC50 came to 50.5 µM.
Turning to `Oc1ccc(Cc2ccccc2O)cc1` [2-(4-Hydroxybenzyl)phenol], the AC50 was found to be 63.8 µM.
Consider `CCOC(=O)C(C)OC(=O)c1cc(Oc2ccc(C(F)(F)F)cc2Cl)ccc1[N+](=O)[O-]` (centres unmarked) [Lactofen], for which the AC50 was 81.8 µM.
As to `COC(=O)[C@@H]1[C@H]2C[C@H]3c4[nH]c5ccccc5c4CCN3C[C@@H]2CC[C@@H]1O` [Yohimbine], the AC50 amounted to 43.8 µM.
Consider `CC/C=C\CC/C=C/C=O` [trans-2,cis-6-Nonadienal], for which the AC50 is 69.9 µM.
Turning to `CCOC(=O)OC1=C(c2cc(C)ccc2C)C(=O)N[C@]12CC[C@@H](OC)CC2` [Spirotetramat], the AC50 came to 69.7 µM.
Regarding `CC(C(=O)O)c1ccc2c(c1)CC(=O)c1ccccc1S2` (centres unmarked) [Zaltoprofen], the AC50 is 29.1 µM.
For `CCOc1ccc(Cc2nccc3cc(OCC)c(OCC)cc23)cc1OCC` [Ethaverine hydrochloride], the AC50 was found to be 8.58 µM.
The figure for `COc1ccc(Nc2ccccc2)c(C)c1` [4-Methoxy-2-methyl-N-phenylaniline] is 52.5 µM.
Consider `CCC(C)c1cc(C(C)(C)C)c(O)c(C(C)(C)C)c1` (centres unmarked) [4-(Butan-2-yl)-2,6-di-tert-butylphenol], for which the AC50 worked out at 23.6 µM.
Regarding `CCCCOc1ccc(OCCCN2CCOCC2)cc1` [Pramoxine hydrochloride], the AC50 was found to be 12.8 µM.
With `Cc1nc2ccccn2c(=O)c1CCN1CCC(C(=O)c2ccc(F)cc2)CC1` [Pirenperone], the AC50 worked out at 47 µM.
In the case of `CCCCOCCOC(=O)c1ccccc1C(=O)OCCOCCCC` [Bis(2-butoxyethyl) phthalate], the AC50 was 67.1 µM.
As for `COCCCOc1ccnc(C[S+]([O-])c2nc3ccccc3[nH]2)c1C` (centres unmarked) [Rabeprazole sodium], the AC50 came out at 51.1 µM.
